From PubChem
DT40 TDP1 no CPT – qHTS for Inhibitors of human tyrosyl-DNA phosphodiesterase 1 (TDP1): qHTS in cells in absence of CPT; Potency, µM (series often up to 46.2 µM), most hits filed as inhibitors; 420,000 tested, 15% active; DT40 Tdp1-/- hTDP1 cells, no CPT, ATP luminescence, 48 h; AID 686978, 2013; also: nearly all actives have a fitted effect of over 55% in size
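Camptothecin absent (DMSO only). Human TDP1-complemented DT40 knockout cells, 400 cells/well, 37 °C for minimum 48 hr; ATP measured via CellTiter-Glo, 30 min dark incubation, luminescence.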
TGFb SMAD3 inh – TGF-b pathway inhibition | Potency, µM (highest dose often 46.1 µM), usual class: inhibitors | AID 588855 | HepG2 CAGA-GFP TGF-b/SMAD3 reporter, GFP fluorescence, 18 h; TGF-beta stimulated, 500 pg/mL final | 410,000 tested, 1.2% active; also: nearly all actives have a fitted effect of over 65% in size
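HEPG2 CAGA-GFP reporter cells (1000/well, DMEM with 1% FBS) received compounds, then recombinant TGF-beta at 500 pg/mL final for 18 hours at 37 degrees C. Per-cell GFP summed per well was normalised to unstimulated and stimulated DMSO controls before curve fitting.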
TDP1 cell CPT – growth inhibition of DT40 Tdp1-/-;hTDP1 cells with camptothecin (screen for TDP1 inhibitors); chicken DT40 Tdp1-/-;hTDP1 cells + 20 nM CPT, ATP luminescence, 48 h; Potency, µM (series often up to 46.2 µM), most hits filed as inhibitors; 420,000 tested, 12% active; AID 686979; also: nearly all actives have a fitted effect of over 55% in size
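Cell growth measured by CellTiter-Glo luminescence after a minimum 48 h, 37 C compound exposure with 20 nM CPT in Tdp1-knockout DT40 cells stably expressing hTDP1, seeded 400/well; qHTS titration format.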
IL1B secr inh – inhibitors of inflammasome signaling (IL-1 beta secretion). AID 743279. THP-1 LPS/ATP IL-1B secretion, AlphaLISA, 16 h; hits give low values. 360,000 tested, 4.7% active. activity change, % at 57.5 µM; in the data active = activity change below about -50%; inconclusive = mostly about -30% to -49%
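Secreted IL-1B measured by AlphaLISA bead assay after 16 h compound exposure of THP-1 cells; compounds (final up to 57.5 uM) added 1 h before LPS (250 ng/mL) and ATP (1.25 mM) stimulation; lower signal means less secretion.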
TDP1 block – TDP1 (human) enzyme inhibition. Q9NUW8. recombinant TDP1, AlphaScreen DNA substrate cleavage. Potency, µM (titrated, usually from 130 µM), usual class: inhibitors. 350,000 tested, 0.28% active; also: nearly all actives have a fitted effect of over 40% in size
Target sequence (Q9NUW8 whole entry, looked up): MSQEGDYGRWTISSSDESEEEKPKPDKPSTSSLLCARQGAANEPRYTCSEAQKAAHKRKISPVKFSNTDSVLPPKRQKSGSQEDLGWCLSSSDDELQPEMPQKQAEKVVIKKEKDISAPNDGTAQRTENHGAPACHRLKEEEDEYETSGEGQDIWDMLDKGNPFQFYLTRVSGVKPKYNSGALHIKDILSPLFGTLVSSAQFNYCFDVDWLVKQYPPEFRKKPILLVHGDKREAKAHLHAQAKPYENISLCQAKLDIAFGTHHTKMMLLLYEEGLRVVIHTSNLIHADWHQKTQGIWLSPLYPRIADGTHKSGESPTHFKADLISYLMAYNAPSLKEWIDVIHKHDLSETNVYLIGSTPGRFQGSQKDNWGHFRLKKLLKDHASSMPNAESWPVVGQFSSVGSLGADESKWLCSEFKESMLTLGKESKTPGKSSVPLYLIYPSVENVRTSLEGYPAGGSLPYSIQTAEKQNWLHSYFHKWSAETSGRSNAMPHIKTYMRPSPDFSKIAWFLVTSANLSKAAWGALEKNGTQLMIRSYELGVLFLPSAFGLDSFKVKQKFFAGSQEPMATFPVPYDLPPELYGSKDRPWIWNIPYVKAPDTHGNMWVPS
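AlphaScreen read-out: signal falls as enzyme removes the 3' tyrosine-FITC from a 5'-biotinylated DNA oligo (15 nM, 5 min, RT). Enzyme was E. coli-made recombinant Tdp1 at 1 nM, exposed to compound for 15 min beforehand; beads 10 ug/ml, 10 min.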
HepG2 tox – kills HepG2 cells in TGF-b inhibitor counter-screen. HepG2 CAGA-GFP viability, ATP luminescence, 18 h. Potency, µM (series often up to 46.1 µM), hits mostly cytotoxic. 410,000 tested, 0.76% active
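CellTiter-Glo luminescence gave cytotoxicity after 18 hours at 37 degrees C. The cells were HepG2 CAGA-GFP in 1% FBS DMEM, stimulated with 500 pg/mL TGF-beta after compound addition. %Activity was normalised to no-cell wells (complete cell-killing) and DMSO (no toxicity), and curves were fitted and classified.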
Each line names hits and unclear results; the compound was inactive in the other large screens. This is a sample that favours compounds with a hit; in the whole collection about 18% have one here. Unless noted, calls follow the shape of the dose curve; as a rule, active = well fitted curve in the direction sought with a large enough effect; inconclusive = small, poorly fitted or top-dose-only effect, or another doubt; inactive = no such curve, though single readings can be large; an effect the other way counts as inactive or inconclusive.

COC(=O)C1=C(c2ccc(Cl)c(C(F)(F)F)c2)C[C@@H]2CC[C@H]1N2C(=O)NCc1cc(C)oc1C(F)(F)F	DT40 TDP1 no CPT 21µM, TGFb SMAD3 inh inconclusive, TDP1 cell CPT inconclusive
Cc1ccc(Cn2c(NCCCn3ccnc3)nc3c2c(=O)n(C)c(=O)n3C)cc1	DT40 TDP1 no CPT inconclusive, TDP1 cell CPT inconclusive
CCN(CC)C(=O)c1ccc(NC(=O)COc2ccc([N+](=O)[O-])cc2Cl)cc1	DT40 TDP1 no CPT 21µM, TDP1 cell CPT inconclusive
O=C(Nc1ccc(Cl)cc1)C1CCN(C(=O)c2cccs2)CC1	DT40 TDP1 no CPT inconclusive
C=C(C)C1CCC(C)=CC1c1c(O)cc(O)cc1CCCCC (stereo unspecified)	none (no result: DT40 TDP1 no CPT, TGFb SMAD3 inh, TDP1 cell CPT, IL1B secr inh, HepG2 tox)
Cn1cccc1/C=C1\C(=O)NC(=O)N(Cc2ccccc2)C1=O	DT40 TDP1 no CPT 2.1µM, TDP1 cell CPT 5.8µM
COC(=O)C1=C(c2ccc(OC)c(OC)c2)C[C@@H]2CC[C@H]1N2C(=O)NCCOc1ccc(OC)cc1	none
CC(=O)O[C@H]1C[C@H](O[C@H]2[C@@H](O)C[C@H](O[C@H]3[C@@H](O)C[C@H](OC4CC[C@@]5(C)C(CC[C@@H]6[C@@H]5CC[C@]5(C)[C@@H](C7=CC(=O)OC7)[C@@H](O)C[C@]65O)C4)O[C@@H]3C)O[C@@H]2C)O[C@H](C)[C@H]1O[C@@H]1O[C@H](CO)[C@@H](O)[C@H](O)[C@H]1O (stereo partly specified)	DT40 TDP1 no CPT 2.4µM, TDP1 cell CPT 3.3µM (no result: TGFb SMAD3 inh, IL1B secr inh, TDP1 block, HepG2 tox)
O=C(c1ccc2c(c1)N(Cc1ccc(F)cc1)C(=O)c1ccccc1S2)N1CCC2(CC1)OCCO2	DT40 TDP1 no CPT 16µM, TDP1 cell CPT 16µM (no result: IL1B secr inh)
CC1OC(O[C@@H]2C(O)CC(O[C@@H]3C(O)C[C@@H](OC4CC[C@]5(C)[C@H](CC[C@H]6[C@@H]5CC[C@]5(C)C(C7=CC(=O)OC7)C(O)C[C@@]65O)C4)OC3C)OC2C)CC(O)C1O (stereo partly specified)	none (no result: TGFb SMAD3 inh, IL1B secr inh, HepG2 tox)
CC(C)c1ccc(N2C(=O)NC(=O)/C(=C/C=C/c3ccco3)C2=O)cc1	DT40 TDP1 no CPT 4.6µM, TGFb SMAD3 inh inconclusive, TDP1 cell CPT 5.2µM, IL1B secr inh inconclusive
C[C@H]1O[C@@H](O[C@H]2CC[C@@]3(C)[C@H](CC[C@@H]4[C@@H]3C[C@@H](O)[C@]3(C)[C@@H](C5=CC(=O)OC5)CC[C@]43O)C2)C[C@H](O)[C@@H]1O[C@H]1C[C@H](O)[C@H](O[C@H]2C[C@H](O)[C@H](O[C@@H]3O[C@H](CO)[C@@H](O)[C@H](O)[C@H]3O)[C@@H](C)O2)[C@@H](C)O1	DT40 TDP1 no CPT 0.94µM, TDP1 cell CPT 1.3µM (no result: TGFb SMAD3 inh, IL1B secr inh, TDP1 block, HepG2 tox)
Cc1ccc(C(=O)NC2CC3CCC(C2)N3)cc1 (stereo unspecified)	IL1B secr inh inconclusive
Cc1cc(C)cc(N2C(=O)NC(=O)/C(=C\C=C\c3ccco3)C2=O)c1	DT40 TDP1 no CPT 5.8µM, TGFb SMAD3 inh inconclusive, TDP1 cell CPT 5.2µM, IL1B secr inh -86
